Test results: PubChem BioAssay (NCI)
The panel holds about 79,000 compounds, 15% with a hit somewhere; the sample as a whole holds those more often. Unmarked numbers belong to inactive results. Activity calls are given as the source filed them. Rule as the data show it: active = growth inhibition above about 70%; inactive = the rest.

Test: NCI Yeast Anticancer Drug Screen. Data for the sgs1 mgt1 strain (AID 161);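 also: 0% = growth of cultures given vehicle only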
Settings: S. cerevisiae sgs1 mgt1 strain, at 50.0 µM, active compounds read high
Summary of the method: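 Inhibition of yeast growth, normalised to vehicle-treated controls, is reported for a strain bearing genetic alterations in DNA damage repair.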

SMILES	growth inhibition
C/C=C/C(=O)[O-].C/C=C/C(=O)[O-].N.N.N.N.[Co+3].[O-][Cl+3]([O-])([O-])[O-]	-7.2%
CC1(C)C(=O)N(O)C(C)(C)N1N=O	18.1%
CC(=O)Oc1cccc(C#N)c1	1.7%
COc1cc2c(cc1O)CNCC2c1ccc(O)c(C)c1 (stereo not drawn)	9.55%
[Se]=[Mo]=[Se]	-29.9%
CCC(Br)(CC)C(=O)NC(N)=O	-13.9%
O=Cc1ccccc1.[C-]#[O+].[C-]#[O+].[C-]#[O+].[Cr]	1.8%
Cc1ccc(SCC(CSCCO)OCn2cnc3c2NC(N)=NC32OCCO2)cc1 (stereo not drawn)	-37.2%
C1=CC2CCC1C2	-7.1%
COc1ccc2c(c1)C1(C)CCN(C)CC(C1)C2O (stereo not drawn)	15.6%
CCOP(=O)(OCC)Oc1c(Cl)c(Cl)c(Cl)c(Cl)c1Cl	86% (active)
CN(C)Cc1c[nH]c2ccc(F)cc12	-15.2%
CCCCCCCCCCOC(=O)c1ccccc1C(=O)OCCCCCCCCCC	-13.8%
CN(C)C(=O)Oc1ccc(Cl)cc1Cl	-5.8%
CC(=O)OC1CCC2(C)C(CC(=O)C3C2CCC2(C)C(OC(C)=O)CCC32)C1 (stereo not drawn)	1.5%
COC12C(COC(N)=O)C3=C(C(=O)C(C)=C(N4CC4)C3=O)N1CC1NC12 (stereo not drawn)	90.9% (active)
CC(C)CCC1C(=O)NC(=O)NC1=O	-15.4%
CC(C)(C)NCC(COc1ccc([N+](=O)[O-])cc1)OP(c1ccccc1)c1ccccc1 (stereo not drawn)	2.25%

SMILES	growth inhibition
Fc1ccc(N=C=S)cc1	-24.1%
NCCCN1CCN(c2ccccc2)CC1	-12.6%
[Cl][Pt]([Cl])[Cl].[NH-]C1CN2CCC1CC2 (stereo not drawn)	-13.8%
CC(C)N[C@@H]1CCC[C@H]1O	-17.1%
CC[C@@]1(O)C(=O)OCc2c1cc1n(c2=O)Cc2cc3cc(OC)ccc3nc2-1	86.7% (active)
CC(=O)O[C@H]1CC[C@@]2(C)[C@H](CC[C@@H]3[C@@H]2CC[C@]2(C)[C@@H](c4ccc(=O)oc4)C[C@H]4O[C@]342)C1	29.5%
CCCCCCCCCSCP(=O)(OCC)OCC	99.7% (active)
[CH3][Sn]1([CH3])[O]CC(COc2cc(Cl)c(Cl)cc2Cl)[O]1 (stereo not drawn)	2.95%
CCCC(=O)OC1C(c2ccc(=O)oc2)C2(C)CCC3C(CCC4CC(OC(C)=O)CCC43C)C23OC13 (stereo not drawn)	1.5%
O=C(O)C(O)(Cl)c1cccs1 (stereo not drawn)	-4.8%
CCOP(=O)(OCC)O/N=C(/c1ccccc1)C(C)C	19.9%
Cc1ccc(S(=O)(=O)Nc2cc(C)cc(CCN)c2C)cc1	-14.6%
C[N+](C)(C)CC1CCc2ccccc2C1=O (stereo not drawn)	69.2%
CC(=O)[CH-]C(C)=O.CC(=O)[CH-]C(C)=O.CC(=O)[CH-]C(C)=O.CCC(=O)O.[Zn+2].[Zn]	-18.4%
O=C(CCC1CCCCN1)Nc1ccc2c(c1)C(=O)c1ccc(NC(=O)CCN3CCCCC3)cc1C2=O (stereo not drawn)	-1.9%
COc1ccc2c(c1)CCC1C2CCC2(C)C1CCC21CCNP(=O)(N(CCCl)CCCl)O1 (stereo not drawn)	72.2% (active)
O=C(COc1cccc(Cl)c1Cl)Nc1ccc[n+](Cc2ccc(S(=O)(=O)F)cc2)c1	-5.45%
Cc1ccc(C)c(C(C)NC2=NCCO2)c1 (stereo not drawn)	-11.7%

Test: NCI Yeast Anticancer Drug Screen. Data for the cln2 rad14 strain (AID 165);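 also: 0% = growth equal to vehicle treated cultures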
Settings: S. cerevisiae cln2 rad14 strain, at 50.0 µM, active compounds read high
Summary of the method: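 Compounds are applied to the cln2 rad14 yeast strain, and growth is then compared with that of vehicle-treated cultures to give inhibition.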

SMILES	growth inhibition
C/C=C/C(=O)[O-].C/C=C/C(=O)[O-].N.N.N.N.[Co+3].[O-][Cl+3]([O-])([O-])[O-]	25.1%
CC1(C)C(=O)N(O)C(C)(C)N1N=O	28.4%
CC(=O)Oc1cccc(C#N)c1	-24.8%
COc1cc2c(cc1O)CNCC2c1ccc(O)c(C)c1 (stereo not drawn)	-13.8%
[Se]=[Mo]=[Se]	-18%
CCC(Br)(CC)C(=O)NC(N)=O	-16.4%
O=Cc1ccccc1.[C-]#[O+].[C-]#[O+].[C-]#[O+].[Cr]	-19.1%
Cc1ccc(SCC(CSCCO)OCn2cnc3c2NC(N)=NC32OCCO2)cc1 (stereo not drawn)	-7.4%
C1=CC2CCC1C2	-52%
COc1ccc2c(c1)C1(C)CCN(C)CC(C1)C2O (stereo not drawn)	22.9%
CCOP(=O)(OCC)Oc1c(Cl)c(Cl)c(Cl)c(Cl)c1Cl	28.4%
CN(C)Cc1c[nH]c2ccc(F)cc12	5.65%
CCCCCCCCCCOC(=O)c1ccccc1C(=O)OCCCCCCCCCC	17.3%
CN(C)C(=O)Oc1ccc(Cl)cc1Cl	-7.3%
CC(=O)OC1CCC2(C)C(CC(=O)C3C2CCC2(C)C(OC(C)=O)CCC32)C1 (stereo not drawn)	15.8%
CCOP(=O)(OCC)C(C)(C)OC(=O)NC#N	-8.85%
COC12C(COC(N)=O)C3=C(C(=O)C(C)=C(N4CC4)C3=O)N1CC1NC12 (stereo not drawn)	86.3% (active)
CC(C)CCC1C(=O)NC(=O)NC1=O	8.1%
CC(C)(C)NCC(COc1ccc([N+](=O)[O-])cc1)OP(c1ccccc1)c1ccccc1 (stereo not drawn)	23.6%

SMILES	growth inhibition
Fc1ccc(N=C=S)cc1	-9.8%
NCCCN1CCN(c2ccccc2)CC1	26%
[Cl][Pt]([Cl])[Cl].[NH-]C1CN2CCC1CC2 (stereo not drawn)	22.4%
CC(C)N[C@@H]1CCC[C@H]1O	11.7%
CC[C@@]1(O)C(=O)OCc2c1cc1n(c2=O)Cc2cc3cc(OC)ccc3nc2-1	80.7% (active)
CC(=O)O[C@H]1CC[C@@]2(C)[C@H](CC[C@@H]3[C@@H]2CC[C@]2(C)[C@@H](c4ccc(=O)oc4)C[C@H]4O[C@]342)C1	13.9%
CCCCCCCCCSCP(=O)(OCC)OCC	98.9% (active)
[CH3][Sn]1([CH3])[O]CC(COc2cc(Cl)c(Cl)cc2Cl)[O]1 (stereo not drawn)	5.35%
CCCC(=O)OC1C(c2ccc(=O)oc2)C2(C)CCC3C(CCC4CC(OC(C)=O)CCC43C)C23OC13 (stereo not drawn)	9.6%
O=C(O)C(O)(Cl)c1cccs1 (stereo not drawn)	-16.6%
CCOP(=O)(OCC)O/N=C(/c1ccccc1)C(C)C	10.3%
Cc1ccc(S(=O)(=O)Nc2cc(C)cc(CCN)c2C)cc1	4.75%
C[N+](C)(C)CC1CCc2ccccc2C1=O (stereo not drawn)	50.2%
CC(=O)[CH-]C(C)=O.CC(=O)[CH-]C(C)=O.CC(=O)[CH-]C(C)=O.CCC(=O)O.[Zn+2].[Zn]	-38%
O=C(CCC1CCCCN1)Nc1ccc2c(c1)C(=O)c1ccc(NC(=O)CCN3CCCCC3)cc1C2=O (stereo not drawn)	9.3%
COc1ccc2c(c1)CCC1C2CCC2(C)C1CCC21CCNP(=O)(N(CCCl)CCCl)O1 (stereo not drawn)	23.3%
O=C(COc1cccc(Cl)c1Cl)Nc1ccc[n+](Cc2ccc(S(=O)(=O)F)cc2)c1	31.2%
Cc1ccc(C)c(C(C)NC2=NCCO2)c1 (stereo not drawn)	1.2%
